Laboratory results from PubChem BioAssay AID1851 (National Center for Advancing Translational Sciences (NCATS), 2009).
Several values for one entry are separate records, joined by “and”; a condition that tells them apart may be missing. Identical values can stand only once. The whole screen tested about 16,000 compounds, of which about 2,600 (16%) were called active. Another 20% or so got no clear call; they are omitted. The call rests on the fitted dose curve; in most records, active means well fitted curve in the direction sought with a large enough effect; inconclusive means small, poorly fitted or top-dose-only effect, or effect the other way; inactive means no such curve, though single readings can be large or run the other way. A selection follows. More than one record can exist for a structure, and the calls need not agree.

biological target: Cytochrome P450 2D6 (Homo sapiens) (UniProt P10635); assay: Cytochrome panel assay with activity outcomes; conditions: recombinant CYP, pro-luciferin dealkylation, luminescence, p450-cyp2d6; series mostly up to 57.1 µM; activity, negative = inhibition: at the top concentration
On the % scale 0 is the no-effect control and ±100 the full control effect.

Sequence of Cytochrome P450 2D6 (Homo sapiens) (P10635 whole entry, looked up): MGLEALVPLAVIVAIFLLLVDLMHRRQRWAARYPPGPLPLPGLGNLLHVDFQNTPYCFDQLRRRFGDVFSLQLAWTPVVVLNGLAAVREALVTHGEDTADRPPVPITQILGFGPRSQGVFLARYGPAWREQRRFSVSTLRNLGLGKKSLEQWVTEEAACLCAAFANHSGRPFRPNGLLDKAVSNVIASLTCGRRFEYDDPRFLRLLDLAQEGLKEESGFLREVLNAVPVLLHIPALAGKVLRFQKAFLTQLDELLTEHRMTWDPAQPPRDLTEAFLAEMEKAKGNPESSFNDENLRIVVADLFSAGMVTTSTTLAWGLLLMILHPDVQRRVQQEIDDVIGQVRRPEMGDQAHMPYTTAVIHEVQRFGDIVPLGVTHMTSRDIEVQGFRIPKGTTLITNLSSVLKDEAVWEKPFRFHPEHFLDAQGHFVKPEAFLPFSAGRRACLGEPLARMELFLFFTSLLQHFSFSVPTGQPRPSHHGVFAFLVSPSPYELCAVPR

Compound | activity, negative = inhibition | AC50
CCn1c(C)nc2cc(C(=O)NNS(=O)(=O)c3ccccc3F)ccc21 | -5.81% (inactive) | –
O=S(=O)(N/N=C\c1cccn1-c1ccccc1)c1ccc2ccccc2c1 | – | 5.01 µM (active)
S=C(NCc1ccco1)N1CCN(C(c2ccccc2)c2ccccc2)CC1 | – | 7.94 µM (active)
CC(C)CN1CCC2(CC1)CCN(C(=O)c1cc(C(F)(F)F)cc(C(F)(F)F)c1)CC2 | -6.51% (inactive) | –
C=C(C)C(=O)N1CC2(CC(c3cccc(NC(=O)c4ccccc4)c3)=NO2)C[C@@H]1C(N)=O (some centres undefined) | -3.06% (inactive) | –
CCCCNC(=O)CSc1nc2ccccc2c(=O)n1CCNC(C)=O | -0.301% (inactive) | –
COc1ccc(C(=O)c2ccc(OC)c(OC)c2)cc1OC | -16.3% (inactive) | –
Cn1c(=S)c2[nH]c(SCCN3C(=O)c4ccccc4C3=O)nc2n(C)c1=O | 2.46% [at 11.4 µM] (inactive) | –
Clc1ccccc1CSc1nnc(/C=C/c2ccccc2)o1 | -13.5% (inactive) | –
Cc1cccc(C(=O)NC2CCN(C(=O)N3CCOCC3)CC2)c1 | 2.68% (inactive) | –
Cc1noc(C)c1C(=O)N1CCC2(CCCN(C(=O)Nc3cccc(F)c3)C2)CC1 | -6.3% (inactive) | –
CCc1ccc(OCC(=O)NC(=S)Nc2ccc(C)cc2C)c(Br)c1 | 3.53% (inactive) | –
O=C(Nc1ccc2ccccc2c1)[C@@H]1C[C@H]1[C@@H](NP(=O)(c1ccccc1)c1ccccc1)c1ccccc1 | -10.1% (inactive) | –
CC(C)(C)CNC(CO)C12CC3CC(CC(C3)C1)C2 (centres undefined) | – | 10 µM (active)
O=C(c1ccccc1)c1nc2ccccc2n(CCCn2c(=O)c(C(=O)c3ccccc3)nc3ccccc32)c1=O | -5.06% (inactive) | –
CSc1ccc(NC(=O)NCCCN2CCN(c3ccccc3F)CC2)cc1 | – | 3.55 µM (active)
COc1cccc2[nH]c3c(N4CC(C)CC(C)C4)ncnc3c12 (centres undefined) | – | 2 µM (active)
O=c1cnc2cnc(Oc3cccc(Cl)c3)nc2n1C[C@H]1CCCO1 | -10.4% (inactive) | –
COc1cccc(Cn2c(=O)c(-c3cn(C)c4ccccc34)nc3cnc(N4CCOCC4)nc32)c1 | -6.4% (inactive) | –
NCCC(=O)O | 18.6% (inactive) | –
CN(/C=C/C(=O)C(F)(F)F)Cc1ccccc1 | 0.82% (inactive) | –
O=C1Nc2cc(C(=O)N3CCOCC3)ccc2SC1N1CCOCC1 (centres undefined) | 22.1% (inactive) | –
COc1ccc(C(=O)[C@H](Br)[C@H](Br)C(=O)O)cc1 | -14.6% [at 11.4 µM] (inactive) | –
COc1ccc(OC)c(NC(=O)[C@H]2CC=CC[C@H]2C(=O)O)c1 | 14.4% (inactive) | –
O=C(Nc1nc(-c2ccccc2)cs1)c1cccc([N+](=O)[O-])c1 | 11.3% (inactive) | –
COc1cc(/C=C\C(=O)N2CCC=CC2=O)cc(OC)c1OC | -0.509% [at 25.6 µM] (inactive) | –
COCCCN=CC1=C(O)CC(C)(C)CC1=O | 2.61% (inactive) | –
O=c1cc(N2CCOCC2)oc2c(-c3ccccc3)cccc12 | – | inactive and 25.1 µM (active)
CC(C)NCCOCCSc1ccc(Cl)cc1 | – | 3.55 µM (active)
